# Measurements as given in PubChem BioAssay AID624040 (The Scripps Research Institute Molecular Screening Center, 2012).
# Screen size: about 360,000 compounds; about 2,100 (0.58%) were called active. For the sample, actives were picked, then their nearest neighbours and some compounds at random. Values without a mark were called inactive.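 The calls were made as follows: active = inhibition above a per-plate cutoff, the mean of that plate's test compounds plus 3 SD (cut at about 27% in these data); inactive = the rest.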
# Biological target: Muscarinic acetylcholine receptor M5 (Homo sapiens) (UniProt P08912)
# Sequence (P08912 whole entry, looked up): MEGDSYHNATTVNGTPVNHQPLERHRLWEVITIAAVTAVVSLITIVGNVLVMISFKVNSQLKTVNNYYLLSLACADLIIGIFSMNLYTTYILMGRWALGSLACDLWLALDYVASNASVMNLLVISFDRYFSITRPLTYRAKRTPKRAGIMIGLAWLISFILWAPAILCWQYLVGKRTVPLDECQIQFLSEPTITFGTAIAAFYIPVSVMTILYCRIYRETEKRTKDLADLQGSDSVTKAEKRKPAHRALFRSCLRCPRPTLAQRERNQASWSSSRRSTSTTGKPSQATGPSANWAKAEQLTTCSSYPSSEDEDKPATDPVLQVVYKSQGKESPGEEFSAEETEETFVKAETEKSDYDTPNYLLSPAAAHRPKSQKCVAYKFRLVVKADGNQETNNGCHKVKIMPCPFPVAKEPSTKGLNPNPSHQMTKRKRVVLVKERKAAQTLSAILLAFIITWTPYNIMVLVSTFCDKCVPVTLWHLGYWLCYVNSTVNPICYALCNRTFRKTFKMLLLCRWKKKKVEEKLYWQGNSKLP
# Test: CHRM5 blockers of acetylcholine calcium response – CHO cells, Fluo-8 calcium fluorescence, primary screen (AID 624040);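 also: 0% = acetylcholine EC80 with DMSO and 100% = DMSO without agonist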
# Details: CHO-hM5 cells, ACh EC80, at 3 µM, stronger effect = higher value
row,Structure (SMILES),inhibition
1,CCCCCCCCn1c2c(c(=N)c3c1CCC3)CCCC2,32.9% (active)
2,CCc1ccc(N(C(=O)c2csnn2)C(C(=O)NC2CCCCC2)c2cccnc2)cc1 (centres undefined),-0.48%
3,COc1ccc(CNc2ncnc3ccccc23)cc1,33.8% (active)
4,O=C(NCc1ccccc1)C1CCCN(c2nc3ccsc3c(=O)s2)C1 (centres undefined),-8.79%
5,CC(C)(C)C(=O)/C(C#N)=C/c1ccc(O)cc1,4.34%
6,CCOC(=O)CCP(=O)(O)C(O)(c1ccccc1)c1ccccc1,-4.02%
7,C/C(CC(O)(/C=N/O)c1ccccc1)=N\O (centres undefined),-4.45%
8,CCCC(=O)N1CCC1(C)C(=O)Nc1ccc(-n2cncn2)cc1 (centres undefined),-3.91%
9,COc1cc(OC)cc(C(=O)NC(=S)N2CCN(c3ccc(C(F)(F)F)cc3[N+](=O)[O-])CC2)c1,18.9%
10,COc1ccc(-c2[nH]ncc2CN(C)Cc2cccnc2)c(F)c1,-5.23%
11,Cc1cc(-c2ccc(S(=O)(=O)N3CCc4ccccc4C3)s2)on1,5.38%
12,COc1cc(C(CCN2CCN(c3ccccc3)CC2)c2c(OC)cc(OC)c3ccc(=O)oc23)cc(OC)c1OC (centres undefined),17%
13,CN(c1ccccc1)S(=O)(=O)c1cccc(C(=O)NNC(=O)c2ccncc2)c1,1.22%
14,C[C@H](NS(=O)(=O)c1ccc(Cl)cc1)C(=O)OCC(=O)N1CCOCC1,14.1%
15,COc1ccc(CCNC(=O)CCC(=O)NC2CCCCC2)cc1OC,15.9%
16,C=CCC(NC(=O)Cc1ccccc1)C(=O)NCCC (centres undefined),-3.26%
17,OC[C@@H]1CN(Cc2ccc3c(c2)OCO3)C[C@H](n2cnc3c(NCc4ccco4)ncnc32)O1,-1.64%
18,O=C(NCc1cccnc1)c1nc(-c2cccs2)no1,5.2%
19,Cc1ccc(OCc2cc(C(=O)N(C)CCn3ccnc3C)no2)cc1C,-4.53%
20,COc1ccccc1CNC(=O)COn1nnc2ccc(S(=O)(=O)N3CCOCC3)cc21,4.42%
21,CN/C(=C\[N+](=O)[O-])NCCSCc1csc(CN(C)C)n1,4.23%
22,CCCCCc1c(-c2ccc(OC)c(OC)c2)ncn1CCc1ccccc1OC,15.1%
23,O=C(Nc1ccc(S(=O)(=O)NCC2CCCO2)cc1)c1ccc(F)cc1 (centres undefined),1.2%

row,Structure (SMILES),inhibition
1,CN(C)C(=O)c1ccc2c(c1)C1C3CCC(C3)C1C(c1ccccc1)N2 (centres undefined),-2.46%
2,O=C(NC(=S)NC1CCS(=O)(=O)C1)c1cccc([N+](=O)[O-])c1 (centres undefined),-3.13%
3,O=C(COc1ccccc1)Nc1cc2c3c(c1)CC(=O)N3CCC2,-0.99%
4,COc1ccc2[nH]c(=O)c(CN(Cc3cccnc3)S(=O)(=O)c3ccccc3F)cc2c1,27.3% (active)
5,CC(C)(C)S(=O)(=O)N1Cc2cc(CO)cc(CCO)c2[C@H]1CCO,-3.33%
6,NC1=NC[C@@H](Cc2ccc(O)cc2)N1CC1CCCCC1,9.28%
7,CCc1c(Nc2ccccc2Cl)nc(N)[nH]c1=O,6.79%
8,CCO[C@H]1OC(C(=O)O)=C[C@@H](C2CCCCC2)[C@@H]1CCCO,9.63%
9,COc1ccc(NC(=O)c2sccc2SCC#N)cc1,2.72%
10,CCOCCn1[nH]c2ccccc2c1=O,3.03%
11,CCN(CC)CCC(c1ccc2c(c1)OCO2)c1c(OC)cc(OC)c2c(-c3ccccc3)cc(=O)oc12 (centres undefined),7.48%
12,CCc1ccccc1NC(=O)NCCN1CCCCC1,-5.44%
13,COc1ccc(C(O)(C2CCCCC2)C(CN2CCCC2)c2ccccc2)cc1 (centres undefined),-3.7%
14,CCCCCC1CCC(c2nnc(SCC(C)=O)o2)CC1 (centres undefined),-0.26%
15,CCN(C(=O)CSc1nc2ccccc2n1CC)C1CCS(=O)(=O)C1 (centres undefined),-0.58%
16,CSc1ncccc1C(=O)OCC(=O)N1CCOCC1,-6.57%
17,CCN1/C(=C\c2ccc3ccccc3[n+]2CC)Sc2cc(C)ccc21,48.1% (active)
18,Cc1ccc(S(=O)(=O)n2oc(=O)c(C3CCCCC3)c2N)cc1,33.2% (active)
19,O=C(CSc1nnc(-c2c[nH]c3ccccc23)n1-c1ccc(F)cc1)NCc1ccco1,-3.75%
20,Cc1ccc(N2CC(C(=O)NCCS(=O)(=O)N3CCN(c4ccccc4)CC3)CC2=O)cc1 (centres undefined),8.26%
21,COc1ccc(Cn2cc(CN3CCS(=O)(=O)N(Cc4ccc(-c5cccc(Cl)c5)cc4)C(C)C3=O)nn2)cc1 (centres undefined),-2.91%
22,Cc1ccc(C(c2nnnn2CS(=O)(=O)c2ccc(C)cc2)N2CCC(C(N)=O)CC2)cc1 (centres undefined),-9.51%
23,FC(F)(F)Oc1ccccc1C(c1nnnn1C1CCCCC1)N1CCN(C/C=C/c2ccccc2)CC1 (centres undefined),-11.2%

row,Structure (SMILES),inhibition
1,N#Cc1c(NC(=O)c2ccc(N3CCOCC3)c([N+](=O)[O-])c2)sc2c1CCCC2,2.95%
2,O=C(c1ccccc1)C(O)(CN1CCCCC1)c1ccccc1 (centres undefined),8.34%
3,CC(=O)Nc1ccc(S(=O)(=O)NCC(=O)OCc2cc(=O)oc3ccc4ccccc4c23)cc1,0.62%
4,CN(C)c1ccc(/C=C2\NC(=S)N(Cc3ccccc3)C2=O)cc1,52.7% (active)
5,O=C(CSc1nccn1-c1cccc(F)c1)NC1CCCC1,0.21%
6,COc1cccc(OC)c1C(=O)Nc1c(C(=O)N2CCN(c3ccccn3)CC2)oc2ccccc12,9.59%
7,O=C(NCc1ccccc1)C1=C[C@H](C2CC2)C[C@H](OCc2ccc(CO)cc2)O1,8.59%
8,COc1ccc(OCCCCN2CCC(C)CC2)cc1,5.32%
9,O=S(=O)(Nc1ccc(O)c2ccccc12)c1ccc(OC(F)(F)F)cc1,7.68%
10,CN1CCN(S(=O)(=O)c2cccc(C(=O)N3CCc4ccccc43)c2)CC1,5.4%
11,CN1CCC(=NNC(=O)c2ccc(N(Cc3ccc(Cl)cc3)S(C)(=O)=O)cc2)CC1,-3.74%
12,O=C(NNS(=O)(=O)c1ccc(Cl)cc1)C1CCN(Cc2ccccc2)CC1,40.5% (active)
13,CC(C)(C)NC(=O)CN(C(=O)c1ccc(Cl)nc1)c1cccc2ccccc12,0.44%
14,Cc1cccc(N2CCN(S(=O)(=O)c3ccc(-c4cc(C)no4)s3)CC2C)c1 (centres undefined),-1.63%
15,COc1ccc(-n2nnc3c(=O)n(CC(=O)OCc4ccccc4)cnc32)cc1,4.49%
16,COc1ccccc1NC(=S)N1CCC(NC(=O)C23CC4CC(CC(C4)C2)C3)CC1,6.64%
17,COc1ccccc1C(CNC(=O)c1cccc(S(=O)(=O)Nc2ccc(F)cc2)c1)N(C)C (centres undefined),98% (active)
18,O=c1cc(CN2CCCCCCC2)c2c(ccc3ccccc32)o1,1.52%
19,CCCc1cc(C(=O)N2CCCC(CO)(CCCc3ccccc3)C2)n(C)n1 (centres undefined),17%
20,COc1cccc(CNc2nc(NCc3cccs3)nc3ccsc23)c1,44.2% (active)
21,CC(C)(C)C(=O)c1c(N)[nH]c(C(=O)c2ccccc2)c1-c1ccc(F)cc1,-1.9%
22,COc1ccccc1NC(=S)N1CCN(C(c2ccccc2)c2ccccc2)CC1,32.8% (active)
23,OC(COc1ccc2ccccc2c1)Cn1cncn1 (centres undefined),-0.83%

row,Structure (SMILES),inhibition
1,COc1ccc(C(CNC(=O)c2cccc(S(=O)(=O)Nc3ccc(Br)cc3)c2)N(C)C)cc1 (centres undefined),5.55%
2,CSCCC(C(=O)NC1=NCCS1)N1C(=O)c2ccccc2C1=O (centres undefined),6.62%
3,CCCC(C(=O)OCCN(CC)CC)(c1ccccc1)c1ccccc1,48.8% (active)
4,COC(=O)c1ccccc1NC(=O)CN(Cc1ccccc1)S(C)(=O)=O,-12.2%
5,CCC(C(=O)NC1CCCC1)N(C(=O)c1snc(C(N)=O)c1N)c1ccc2c(c1)OCCO2 (centres undefined),-5.82%
6,COc1ccc(CCNC2=C(Cl)C(=O)N(Cc3ccccc3)C2=O)cc1OC,31.8% (active)
7,CSc1cccc(NC(=S)N(C(C)C)C(C)c2ccccn2)c1 (centres undefined),4.26%
8,CC(=O)Oc1ccc(C(=O)Nc2nccs2)cc1,-0.3%
9,O=C(CCC1CCCCC1)Nc1cc(C(F)(F)F)ccc1N1CCOCC1,10.2%
10,COc1ccc2c(c1)[C@H]1[C@H](CO2)[C@H](c2ccccc2)[C@]2(C)C(=O)Nc3cc(F)c(F)cc3C(=O)N12,11.7%
11,CCC1CCC/C1=N\NC(=O)c1ccc(Cl)cc1 (centres undefined),27.5% (active)
12,O=C(Oc1ccc(-c2nnco2)cc1)c1ccc(F)c(S(=O)(=O)N2CCOCC2)c1,27.2% (active)
13,CCc1ccc(CNC(=O)C2CCN(c3nnc(C)c4c(C)n(-c5ccc(C)cc5)nc34)CC2)cc1,0.33%
14,CC(C)(C)N(CC#CCC(O)(c1ccccc1)C1CCCC1)CCO (centres undefined),8.39%
15,Cc1ccc(S(=O)(=O)N2CCC(N3CCCCCC3)CC2)cc1,6.92%
16,CCCN(CCc1ccccc1)C1CCc2c(O)cccc2C1 (centres undefined),2.43%
17,Cc1ccc(-c2noc(CNC(=O)c3ccoc3C)n2)cc1,12.7%
18,Nc1nnc(SCC(=O)Nc2ccc3nc(SCC(=O)Nc4ccccc4)sc3c2)s1,43.5% (active)
19,CCC(C(=O)OCC(=O)Nc1ccc(C(=O)Nc2ccc(OC)cc2)cc1)c1ccccc1 (centres undefined),36.3% (active)
20,CCCCn1nnnc1C(c1cccc(OC)c1OC)N1CCN(C/C=C/c2ccccc2)CC1 (centres undefined),47% (active)
